# Compounds with a hit are over-represented: about 3.3% of the library has one in this group of screens.
# AmpC inh no detg: inhibitors of E. coli AmpC beta-lactamase without detergent | 0.52% of 330,000 active | AID 485341 | P00811 | AmpC nitrocefin hydrolysis, absorbance 480 nm, 0.0001% Triton | Potency, µM (titrated, usually from 57.1 µM), for inactives: at the highest dose activity change, negative = inhibition, actives largely listed as inhibitors;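 note: plate controls were no compound for no effect and no enzyme for full effect; nearly all actives have a fitted effect of over 20% in size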
# Target sequence (P00811 whole entry, looked up): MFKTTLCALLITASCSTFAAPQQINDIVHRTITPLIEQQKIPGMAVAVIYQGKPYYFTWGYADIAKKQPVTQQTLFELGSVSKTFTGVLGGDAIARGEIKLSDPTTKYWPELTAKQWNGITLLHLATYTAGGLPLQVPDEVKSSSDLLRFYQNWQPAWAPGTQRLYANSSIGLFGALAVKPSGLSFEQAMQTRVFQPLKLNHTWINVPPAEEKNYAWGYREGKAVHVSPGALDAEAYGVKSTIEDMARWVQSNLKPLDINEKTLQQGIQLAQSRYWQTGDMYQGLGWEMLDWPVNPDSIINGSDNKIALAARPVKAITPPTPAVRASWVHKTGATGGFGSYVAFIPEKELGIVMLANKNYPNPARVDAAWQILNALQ
#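 20 mM phosphate pH 7.0 + 0.01% (detergent screen) or 0.0001% Triton X-100; 5.3 nM AmpC reagent; cpd preinc 15 min RT; nitrocefin (800 uM stock) to start; A480 q20 s × 4 min; Activity was normalised to no-enzyme and no-compound control wells.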
# Sm TGR block: inhibitors of Schistosoma mansoni thioredoxin glutathione reductase; Potency, µM (doses to about 114 µM), inactives show at the top dose activity change, negative = inhibition, most hits filed as inhibitors; 3% of 360,000 active; Q962Y6; purified TGR, DTNB reduction, TNB absorbance 405 nm; note: nearly all actives have a fitted effect of over 60% in size
#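 TGR 20 nM + NADPH 100 uM (dispensed conc.), cpd preinc 15 min RT; start with NADPH (500 uM addition) then DTNB (15 mM addition). Kinetic TNB absorbance, 405 nm filter. Four-parameter Hill fit across titration.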
# AmpC inh detg: blocks E. coli AmpC beta-lactamase in detergent assay | 0.041% of 370,000 active | AmpC hydrolysis of nitrocefin, absorbance 480 nm, 0.01% Triton | AID 485294 | Potency, µM (highest dose often 114 µM), inactives show top-dose activity change, negative = inhibition, usual class: inhibitors | P00811;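 note: 0% = no-compound wells and -100% = no-enzyme wells; nearly all actives have a fitted effect of over 25% in size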
#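 20 mM phosphate pH 7.0 + 0.01% (detergent screen) or 0.0001% Triton X-100; 5.3 nM AmpC reagent; cpd preinc 15 min RT; nitrocefin (800 uM stock) to start; A480 q20 s × 4 min; Activity was normalised to no-enzyme and no-compound control wells.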
# * hit, by the source's call; ? = inconclusive; · = no result given. Calls come from the whole dose curve; as a rule, active = well fitted curve in the direction sought with a large enough effect; inconclusive = small, poorly fitted or top-dose-only effect, or another doubt; inactive = no such curve, though single readings can be large; an effect the other way counts as inactive or inconclusive. Unless noted, % is set by controls: 0 for no effect and ±100 for the full control effect; potency is the fitted concentration of half-maximal effect.
SMILES,AmpC inh no detg,Sm TGR block,AmpC inh detg
COC(=O)c1ccc(NC(=O)c2c(NCc3ccc(C)o3)sc3c2CCCC3)cc1,·,?,9%
S=C(Nc1ccc(-c2nc3ccccc3[nH]2)cc1)Nc1cccnc1,-21%,11µM*,-6%
CC(C)(C)NC(=O)c1cc([N+](=O)[O-])ccc1N1CCCCC1,-13%,-10%,0%
CC(=O)c1cccc([N+](=O)[O-])c1,-1%,0%,0%
CC(C)(C)OC(=O)N[C@@H](Cc1ccccc1)c1nnc(SCC(N)=O)o1,-7%,9%,-6%
COc1ccc(CCCc2nnc(SCC(=O)Nc3ccc(F)cc3)o2)cc1C,·,-2%,3%
COc1cc(C(=O)COC(=O)C2CC2(Cl)Cl)cc(OC)c1OC (configuration not stated),-1%,·,·
CC1=C(C(=O)Nc2ccc(Cl)cc2C(=O)N2CCC(C(N)=O)CC2)SCCO1,-4%,2%,-14%
CCC(C)Nc1ccc(NC(C)CC)cc1 (configuration not stated),79%,32µM*,1%
Cc1ccc(-c2csc(NC(=O)CSc3nc(C)cc(=O)[nH]3)n2)cc1,14µM*,-24%,-8%
COc1ccc(CNC(=O)c2ccccc2NC(=O)C2=CSCCO2)c(OC)c1,-16%,-1%,?
O=C(NC(=S)Nc1ccc(N2CCOCC2)cc1)c1cccc(Cl)c1,-9%,22µM*,-5%
CC(=NCc1ccco1)c1c(O)n(-c2ccc(Cl)cc2)c(=O)[nH]c1=O,-41%,85%,-4%
Cc1nn(C(C)C(=O)NCc2cccc(F)c2)c(=O)c2c1sc1ccccc12 (configuration not stated),·,2%,-1%
COc1ccc(C2Nc3ccccc3C(=O)N2Cc2ccco2)cc1CN1C(=O)c2ccccc2C1=O (configuration not stated),2%,?,?
C=C1C(=O)O[C@@H]2C[C@@H](C)[C@@H]3C=CC(=O)[C@@]3(C)[C@@H](OC(=O)CC(=O)O[C@H]3[C@@H]4C(=C)C(=O)O[C@@H]4C[C@@H](C)[C@@H]4C=CC(=O)[C@]43C)[C@H]12,127%,1.1µM*,0%
O=C1NC(c2cccs2)Nc2sc3c(c21)CCCC3 (configuration not stated),-16%,28µM*,-2%
CCC1=[N+](CC(=O)c2ccc(C)cc2)CCn2c(C)ccc21,8%,-34%,-11%
CN(C)S(=O)(=O)c1ccc(C(=O)NCc2nnc(SCC(=O)NCc3ccco3)o2)cc1,-18%,2%,-11%
COc1cccc(CN(C)S(=O)(=O)c2ccccc2Br)c1,-14%,·,·
NC(=O)c1ccc(-n2nnnc2SCC(=O)NC2CCCCC2)cc1,-7%,-2%,-6%
Cc1ccc(-c2ccc(CCC(=O)O)n2-c2cccc(O)c2)cc1,-34%,14µM*,-5%
COc1ccc(CNC(=O)Cc2c(C(=O)O)c(C)cn2C)cc1,·,1%,6%
O=C(CCC(=O)N1CCOc2ccccc21)N1CCCCC1,-3%,9%,-12%
CCCCCN(C(=O)CCC(=O)OCC(=O)c1ccc(C(C)CC)cc1)c1c(N)n(CCCC)c(=O)[nH]c1=O (configuration not stated),-6%,6%,4%
SMILES,AmpC inh no detg,Sm TGR block,AmpC inh detg
Cc1cccc(C(=O)Nc2cccc(C(=O)N3CCOCC3)c2)c1,-15%,0%,-9%
Nc1sc2c(c1C(=O)NC1CCS(=O)(=O)C1)CCCC2 (configuration not stated),26%,22µM*,?
Cc1ccc(S(=O)(=O)N/N=C\c2ccc([N+](=O)[O-])o2)cc1,-12%,20µM*,-2%
COc1cccc(-n2c(=O)c3c(C)c(C)sc3n(CC(=O)NCc3ccccc3)c2=O)c1,·,2%,21%
CN(CC(=O)Nc1ccc(F)cc1)C(=O)CN1C(=O)NC2(CCCC2)C1=O,-12%,2%,8%
CCc1noc(C)c1C(=O)N1CCC(CCC(=O)Nc2cccc(OC)c2)CC1,44%,-22%,-5%
Cc1cc(C)c2c(CN3CCCCC3)cc(=O)oc2c1,-22%,34%,-10%
COC(=O)c1cccc(C(=O)N2CCCC(Nc3ccc(C)c(C)c3)C2)c1 (configuration not stated),71%,-2%,6%
Cc1sc2ncn(CC(=O)N3CCN(c4ccccc4F)CC3)c(=O)c2c1S(=O)(=O)N1CCOCC1,16%,1%,?
OCC#Cc1ncc(C(F)(F)F)cc1Cl,-19%,45µM*,1%
CCN1CCN(C(=O)c2ccc3c(c2)N(Cc2cc(C)ccc2C)C(=O)c2ccccc2S3(=O)=O)CC1,·,-6%,12%
COc1ccccc1N1CCN(CC(O)c2ccccc2)CC1 (configuration not stated),-10%,0%,-8%
Cc1nnc2ccc(-c3ccc(NC(=O)c4ccco4)cc3)nn12,-19%,32µM*,4%
O=C(O)c1ccc(-c2ccc(/C=c3/sc4nc5ccccc5n4c3=O)o2)cc1Cl,-23%,28µM*,0%
COC(=O)CS(=O)(=O)c1nnc([C@H](Cc2ccccc2)NC(=O)OC(C)(C)C)o1,?,1.4µM*,35µM*
COc1ccc(CN2CCC(C(=O)Nc3ccc(Oc4ccccc4)nc3)CC2)cc1F,32%,-19%,-14%
CNC(=O)C(=O)Nc1cc2c3c(c1)CCC(=O)N3CCC2,-10%,3%,-5%
O=C(CSc1nnc(SCc2cccc3ccccc23)s1)c1ccc2c(c1)OCO2,25µM*,7%,-9%
O=C1C2C(c3ccccc3)C=CC(c3ccccc3)C2C(=O)N1c1ccccn1 (configuration not stated),-6%,-8%,1%
Cc1ccc(Cn2cnc3c(oc4ccccc43)c2=O)cc1,·,-6%,28%
Cc1c(NS(=O)(=O)c2cccc([N+](=O)[O-])c2)c(=O)n(-c2ccccc2)n1C,-21%,28µM*,-2%
CCC1Sc2ccc(S(=O)(=O)CCC(=O)NCc3ccco3)cc2NC1=O (configuration not stated),-32%,32µM*,2%
CCN(CC)C(=O)c1cc2c(=O)c3cc(F)ccc3oc2nc1C,9%,·,-1%
CCc1ccccc1N1CSC2=C(C#N)C(c3ccccc3F)CC(=O)N2C1 (configuration not stated),-34%,18µM*,4%
CC1(C(=O)NNC(=O)c2ccc(=O)oc2)CC1Br (configuration not stated),-35%,10µM*,7%
O=C(CCN1CCN(c2ccccc2F)CC1)Nc1ccc2c(c1)OCO2,-12%,-24%,-10%
Cc1c(NC=C(C#N)C#N)c(=O)n(-c2ccccc2)n1C,-18%,0%,2%
Cn1c(N)c(C(=O)COC(=O)CNC(=O)c2ccccc2F)c(=O)n(C)c1=O,-11%,·,·
Oc1ccc(CN2CCC(Cc3ccccc3)CC2)c2cccnc12,-21%,7.9µM*,8%
Cc1nc(SCC(=O)NC2(C#N)CCCC2)n(CC(C)C)c1C,-10%,3%,-18%
